The list is not random: actives were taken first. Their share in the collection is about 12%.
JMJD2A Tudor inh = inhibitors of human JMJD2A Tudor domain. AlphaScreen JMJD2A-Tudor / H3K4me3 peptide binding. Potency, µM (top dose mostly 114 µM), for inactives: at the top dose activity change, negative = inhibition, usual class: inhibitors. actives 4.4% (n = 390,000). AID 504339; also: % is scaled to controls: 0 for no effect and ±100 for the full control effect; nearly all actives have a fitted effect of over 50% in size
G9a inh = G9a (human) methyltransferase inhibition; Potency, µM (top dose mostly 102 µM), without a hit: at the highest dose activity, negative = inhibition, usual class: inhibitors; actives 8.8% (n = 350,000); G9a H3K9 monomethylation, AlphaScreen, 2 h; also: % is scaled to controls: 0 for no effect and ±100 for the full control effect; nearly all actives have a fitted effect of over 75% in size
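Readings reflect AlphaScreen signal from monomethyl-H3K9 antibody detection. HMT at 20 nM; substrate b-H3K9 500 nM; cofactor SAM 20 uM; 2 h RT reaction; compounds tested as titrations in qHTS with 15 min preincubation.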
Sfp inh = inhibitors of Bacillus subtilis Sfp phosphopantetheinyl transferase; AID 1490; Q9F4F7; Potency, µM, without a hit: largest response in the series, negative = inhibition, usual class: inhibitors; Biochemical Sfp PPTase activity, qHTS; actives 3.5% (n = 310,000);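 also: the enzyme is Sfp with the accession as filed and its product quenches rhodamine fluorescence; 0% = enzyme reaction without inhibitor and -100% = no enzyme wells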
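Fluorescence-quenching assay: 15 nM Sfp-PPTase preincubated 15 min at room temperature with compound, then 5 uM rhodamine-CoA and 12.5 uM BHQ-2-labelled YbbR peptide added. Fluorescence (ex 525/em 598 nm) read at start and after 30 min; difference gives rate.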
BAZ2B block = inhibitors of human BAZ2B bromodomain; Q9UIF8; AlphaScreen BAZ2B-H3K14Ac peptide displacement; Potency, µM (doses to about 114 µM), without a hit: top-dose activity change, negative = inhibition, most hits filed as inhibitors; actives 4.4% (n = 360,000); AID 504333; also: % is scaled to controls: 0 for no effect and ±100 for the full control effect; nearly all actives have a fitted effect of over 60% in size
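Protein-peptide AlphaScreen: BAZ2B 50 nM, b-H3K14Ac 50 nM, 1x PBS pH 7.4 + 0.01% Tween-20. Preincubation 30 min RT; cpd 30 min RT (top 110 uM); beads 20 min RT, light-protected.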
HP1b binding inh = HP1-beta chromodomain-methylated histone interaction inhibition; Potency, µM (highest dose often 114 µM), without a hit: at the top dose activity change, negative = inhibition, hits mostly inhibitors; actives 0.56% (n = 390,000); AlphaScreen HP1-beta / biotin-H3K9me3 peptide binding; AID 540317; also: nearly all actives have a fitted effect of over 70% in size
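Compound inhibition of the preformed complex between 50 nM HP1-beta and 50 nM biotinylated H3K9me3 peptide was read by AlphaScreen. Buffer was PBS pH 7.4 with 0.01% Tween-20. Incubations ran 30 min at room temperature, with 10 ug/mL donor/acceptor beads.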
Numbers without * were called inactive; [ ] = another dose, or the depositor's remark. Calls follow the shape of the dose curve; as a rule, active = well fitted curve in the direction sought with a large enough effect; inconclusive = small, poorly fitted or top-dose-only effect, or another doubt; inactive = no such curve, though single readings can be large; an effect the other way counts as inactive or inconclusive. Potency is read from the fitted curve at half-maximal effect.

For CN(C)c1ccc(C2/C(=C(/O)c3ccc(Br)cc3)C(=O)C(=O)N2C)cc1 (centres undefined) the results were JMJD2A Tudor inh inconclusive, G9a inh 40µM*, Sfp inh -2%, BAZ2B block -3% and HP1b binding inh 8%.
O=C(Nc1ncccc1O)c1cccc(S(=O)(=O)N2CCN(c3ccc(F)cc3)CC2)c1 was read as JMJD2A Tudor inh -32%, G9a inh 79µM*, BAZ2B block -17% and HP1b binding inh 7%.
Screening CN(C)c1ccc(-c2c(C3C4C=CCCC4(C)C(=O)N3Cc3ccccc3)ccc3ccccc23)cc1 (centres undefined) returned JMJD2A Tudor inh inconclusive, Sfp inh inconclusive and HP1b binding inh 5%.
COc1cccc(-c2ccc(SCC(=O)NC3CCCCC3)nn2)c1 was read as JMJD2A Tudor inh -15%, G9a inh 26%, Sfp inh 12%, BAZ2B block -1% and HP1b binding inh 12%.
c1c(CC2CCCC2)nnn1C[C@H]1CC[C@@H]([C@@H]2CC[C@H](Cn3cc(CC4CCCC4)nn3)O2)O1 was read as JMJD2A Tudor inh -8%, G9a inh 40µM*, Sfp inh 1%, BAZ2B block -26% and HP1b binding inh 31%.
`O=[N+]([O-])c1ccc(/C=N/N2CCN(c3ccncc3S(=O)(=O)N3CCCCC3)CC2)cc1` gave JMJD2A Tudor inh -24%, G9a inh 22%[59 µM], Sfp inh 9%, BAZ2B block 0% and HP1b binding inh 4%.
Cc1ccc(NC(=O)c2ccc(CNS(=O)(=O)c3ccc4c(c3)C(C)(C)C(=O)N4C)cc2)cc1C was read as JMJD2A Tudor inh -6%, G9a inh -7%[59 µM], BAZ2B block -14% and HP1b binding inh 24%.
For COc1ccc(/C=N/N=C2\SCC(=O)N2c2c(C)n(C)n(-c3ccccc3)c2=O)cc1OC the results were JMJD2A Tudor inh -9%, G9a inh 8.9µM*, Sfp inh 9%, BAZ2B block inconclusive and HP1b binding inh 28%.
For COc1ccc(C(=O)N(Cc2ccc(N(C)C)cc2)CC2CCCO2)cc1 (centres undefined) the results were JMJD2A Tudor inh inconclusive, G9a inh 11µM*, BAZ2B block inconclusive and HP1b binding inh 21%.
`Cc1ccc(NCc2n[nH]c(=S)n2-c2ccccc2)cc1` gave JMJD2A Tudor inh inconclusive, G9a inh 1.6µM*, Sfp inh inconclusive, BAZ2B block inconclusive and HP1b binding inh -18%.
`CCc1ccccc1NC1=NCC(=O)N1Cc1ccc(OC)cc1` gave JMJD2A Tudor inh -13%, G9a inh 45µM*, Sfp inh 10%, BAZ2B block inconclusive and HP1b binding inh 50%.
`CCOc1cccc(C(=O)N(Cc2ccc(N(C)C)cc2)CC2CCCO2)c1` (centres undefined) gave JMJD2A Tudor inh inconclusive, G9a inh 14µM*, BAZ2B block 50µM* and HP1b binding inh 3%.
`CC(C)C[C@H](NC(=O)CN(C)C(=O)[C@H](Cc1ccccc1)NC(=O)[C@H](Cc1ccccc1)NC(=O)[C@H](CCC(N)=O)NC(=O)[C@H](CCC(N)=O)NC(=O)[C@@H]1CCCN1C(=O)[C@H](CCCCN)NC(=O)[C@@H]1CCCN1C(=O)[C@@H](N)CCCN=C(N)N)C(=O)N[C@@H](CCS(C)(=O)=O)C(N)=O` gave Sfp inh 4%.
CCn1cc(C(=O)O)c(=O)c2cnc(N3CCN(C(=S)NC(=O)c4ccc(Br)cc4)CC3)nc21 was read as JMJD2A Tudor inh 56µM*, Sfp inh 22%, BAZ2B block 1% and HP1b binding inh 27%.
`C=CCn1c(O)c(N=NC(=O)CNC(=O)/C=C/c2ccco2)c2ccccc21` gave JMJD2A Tudor inh inconclusive, G9a inh 50µM*, Sfp inh inconclusive, BAZ2B block inconclusive and HP1b binding inh -11%.
Cc1cc(C)c2c(CC(=O)Nc3ccc(S(=O)(=O)Nc4nc(C)cc(C)n4)cc3)coc2c1 was read as JMJD2A Tudor inh -35%, G9a inh 14µM*, BAZ2B block -32% and HP1b binding inh 20%.
For Cc1cc(C(=O)C(C)OC(=O)C2=NNC(=O)CC2)c(C)n1-c1ccc(OC(F)F)cc1 (centres undefined) the results were JMJD2A Tudor inh inconclusive, G9a inh -33%[59 µM], Sfp inh 9%, BAZ2B block inconclusive and HP1b binding inh -25%.
Screening O=C(/C=C/c1ccco1)NCC(=O)N/N=C/c1ccc([N+](=O)[O-])cc1 returned JMJD2A Tudor inh 14µM*, G9a inh inconclusive, Sfp inh inconclusive, BAZ2B block inconclusive and HP1b binding inh inconclusive.
CCCN(CC(=O)Nc1ccccc1C)C(=O)C1CC(=O)N(c2ccc(CC)cc2)C1 (centres undefined) was read as JMJD2A Tudor inh -18%, G9a inh 29%[12.7 µM], BAZ2B block -2% and HP1b binding inh 26%.
Cc1ccc2oc(C(=O)N(Cc3ccncc3)CC3CCCO3)c(C)c2c1 (centres undefined) was read as JMJD2A Tudor inh -9%, G9a inh inconclusive, Sfp inh 6%, BAZ2B block -19% and HP1b binding inh 24%.
Screening NC(=O)c1oc2ccccc2c1NC(=O)C1CC(=O)N(c2ccccc2)C1 (centres undefined) returned JMJD2A Tudor inh -12%, G9a inh 45µM*, BAZ2B block 0% and HP1b binding inh 29%.
For Oc1ccc(/C=N/n2c(-c3ccccc3)n[nH]c2=S)cc1 the results were JMJD2A Tudor inh 20µM*, G9a inh -1%[0.501 µM], Sfp inh -2%, BAZ2B block -3% and HP1b binding inh 42%.
For CC(C)C(C)NC(=O)COC(=O)C1CCN(S(=O)(=O)c2ccc3c(c2)OCCO3)CC1 (centres undefined) the results were JMJD2A Tudor inh -2%, G9a inh 50µM*, BAZ2B block 9% and HP1b binding inh 36%.
Cc1nn(C)c(-c2n[nH]c(=S)n2Cc2ccco2)c1Cl was read as JMJD2A Tudor inh 22µM*, G9a inh 6.3µM*, Sfp inh -16%, BAZ2B block -11% and HP1b binding inh 11%.
Screening CCCOCc1cc(CN2CCN(c3cccc(Cl)c3)CC2)c(O)c2ncccc12 returned JMJD2A Tudor inh 13µM*, G9a inh -21%[59 µM], BAZ2B block 32µM* and HP1b binding inh 10%.
Screening O=C(CN1CCN(c2ccc(Cl)cc2)CC1)Nc1ccc(Cl)c(C(F)(F)F)c1 returned JMJD2A Tudor inh -2%, G9a inh 8%[12.7 µM], BAZ2B block -16% and HP1b binding inh 44%.
Screening O=C(N/N=C/c1cc2c3c(c1O)CCCN3CCC2)c1ccccc1O returned JMJD2A Tudor inh 45µM*, G9a inh inconclusive, Sfp inh -16%, BAZ2B block 32µM* and HP1b binding inh -15%.
`O=S(=O)(c1ccc(F)cc1)N1CCN(c2nc(-c3ccccc3)nc3cc(Cl)ccc23)CC1` gave JMJD2A Tudor inh -12% and HP1b binding inh 15%.
